Measurements: PubChem BioAssay
For some assays here: Results with a measured potency or affinity are listed apart. The source made the active and inactive calls. Unless noted, no rule for the calls is given here.

Tests used:
[1] = antimalarial activity against Dd2 strain (AID 2302;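 active = growth inhibition above 50% at the single 2 µM test dose, taken to imply half-maximal potency below 2 µM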;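 also: 0% = DMSO untreated growth and 100% = chloroquine plus artemisinin killed control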); conditions: P. falciparum Dd2 in RBCs, LDH growth readout, 72 h; at 2 µM; active compounds read high
[2] = human hepatoma cell viability loss – ATP luminescence, cytotoxicity control for P. falciparum antimalarial project, primary screen (AID 2303;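 active = inhibition above 50%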;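 also: 0% = DMSO wells and 100% = digitonin-killed cells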); conditions: HepG2 viability, 24-48 h, at 10 µM, active compounds read high
[3] = biological target: L-lactate dehydrogenase (Plasmodium falciparum (isolate CDC / Honduras)) (UniProt Q27743); assay: PfLDH activity inhibition – cell lysate, 3D7 strain, counter-screen for P. falciparum growth inhibition project (AID 2304);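 also: 0% = vehicle and 100% = reference inhibitor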; conditions: P. falciparum 3D7 crude extract, LDH APAD/NBT absorbance; at 2 µM; active compounds read high
Chain of L-lactate dehydrogenase (Plasmodium falciparum (isolate CDC / Honduras)) (Q27743 whole entry, looked up): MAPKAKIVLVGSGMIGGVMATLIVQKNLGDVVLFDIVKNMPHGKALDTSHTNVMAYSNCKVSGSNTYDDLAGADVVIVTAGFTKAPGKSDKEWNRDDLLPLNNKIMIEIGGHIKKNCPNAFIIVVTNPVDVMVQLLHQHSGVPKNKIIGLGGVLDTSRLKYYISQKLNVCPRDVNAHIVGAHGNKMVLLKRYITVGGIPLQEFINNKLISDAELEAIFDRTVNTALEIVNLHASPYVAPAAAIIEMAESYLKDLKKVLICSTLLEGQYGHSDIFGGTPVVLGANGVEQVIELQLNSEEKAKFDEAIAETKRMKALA

[4] = inhibition of 3D7 malaria parasite growth – strain 3D7 (AID 2306);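 also: 0% = DMSO wells and 100% = chloroquine plus artemisinin control wells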; conditions: P. falciparum 3D7 erythrocytic growth, LDH absorbance, 72 h; at 2 µM; active compounds read high
[5] = biological target: Calcium-dependent protein kinase 1 (Plasmodium falciparum (isolate 3D7)) (UniProt P62344); assay: PfCDPK1 kinase inhibitors, biochemical, TCAMS library (AID 1159585; cut-off not given, nearly all actives have IC50 up to about 0.98 µM;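 also: inhibitors leave more ATP so luminescence rises with inhibition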); conditions: recombinant PfCDPK1, Kinase-Glo ATP depletion luminescence
Chain of Calcium-dependent protein kinase 1 (Plasmodium falciparum (isolate 3D7)) (P62344 whole entry, looked up): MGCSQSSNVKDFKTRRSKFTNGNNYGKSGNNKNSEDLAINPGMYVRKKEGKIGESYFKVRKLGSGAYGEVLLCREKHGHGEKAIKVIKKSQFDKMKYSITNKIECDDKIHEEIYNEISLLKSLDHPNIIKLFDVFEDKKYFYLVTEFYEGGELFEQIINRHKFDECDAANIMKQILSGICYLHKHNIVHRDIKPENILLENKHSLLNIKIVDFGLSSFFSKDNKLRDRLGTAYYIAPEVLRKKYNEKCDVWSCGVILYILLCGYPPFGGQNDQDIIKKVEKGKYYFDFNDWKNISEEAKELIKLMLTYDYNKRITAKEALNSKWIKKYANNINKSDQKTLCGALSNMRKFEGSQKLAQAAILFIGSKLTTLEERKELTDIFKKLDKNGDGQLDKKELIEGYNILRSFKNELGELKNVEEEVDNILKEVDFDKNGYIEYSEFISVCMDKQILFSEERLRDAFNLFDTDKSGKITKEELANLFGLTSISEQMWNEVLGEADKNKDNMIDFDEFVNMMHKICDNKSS

[6] = biological target: Plasmodium falciparum protein kinase 6 (PK6, PF3D7_1337100) (UniProt Q8IDW1); assay: PfPK6 kinase inhibitors, biochemical, TCAMS library (AID 1159586); conditions: recombinant PfPK6, Kinase-Glo ATP depletion luminescence
Chain of Plasmodium falciparum protein kinase 6 (PK6, PF3D7_1337100) (Q8IDW1 1-305): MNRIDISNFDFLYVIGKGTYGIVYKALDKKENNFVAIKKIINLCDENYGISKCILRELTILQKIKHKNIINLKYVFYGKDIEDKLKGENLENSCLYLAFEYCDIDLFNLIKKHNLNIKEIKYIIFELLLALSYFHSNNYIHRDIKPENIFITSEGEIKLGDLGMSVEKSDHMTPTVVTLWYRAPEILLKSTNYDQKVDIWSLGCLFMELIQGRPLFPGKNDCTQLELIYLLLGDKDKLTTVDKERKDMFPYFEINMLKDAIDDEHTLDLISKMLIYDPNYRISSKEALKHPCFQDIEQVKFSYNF

[7] = biological target: Protein kinase 7 (PK7), Plasmodium falciparum 3D7 (PF3D7_0213400) (UniProt Q7YTF7); assay: inhibition of Plasmodium PK7 catalytic activity – biochemical, TCAMS antimalarial set, Kinase-Glo luminescence (AID 1159587); conditions: recombinant PfPK7, Kinase-Glo ATP depletion luminescence
Chain of Protein kinase 7 (PK7), Plasmodium falciparum 3D7 (PF3D7_0213400) (Q7YTF7 1-343): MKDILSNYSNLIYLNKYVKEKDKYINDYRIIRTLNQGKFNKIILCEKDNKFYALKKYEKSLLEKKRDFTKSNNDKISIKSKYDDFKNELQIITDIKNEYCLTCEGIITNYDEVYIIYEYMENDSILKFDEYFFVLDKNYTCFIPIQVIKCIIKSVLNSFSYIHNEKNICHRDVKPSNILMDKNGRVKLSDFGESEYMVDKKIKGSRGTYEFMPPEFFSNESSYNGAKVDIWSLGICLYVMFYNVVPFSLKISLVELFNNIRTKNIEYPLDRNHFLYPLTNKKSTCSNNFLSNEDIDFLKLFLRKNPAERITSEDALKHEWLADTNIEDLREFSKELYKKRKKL

[8] = biological target: Calcium-dependent protein kinase 4 (Plasmodium falciparum (isolate 3D7)) (UniProt Q8IBS5); assay: PfCDPK4 kinase inhibitors, biochemical, TCAMS library (AID 1159588; cut-off not given, nearly all actives have IC50 up to about 0.91 µM); conditions: recombinant PfCDPK4, Kinase-Glo ATP depletion luminescence
Chain of Calcium-dependent protein kinase 4 (Plasmodium falciparum (isolate 3D7)) (Q8IBS5 whole entry, looked up): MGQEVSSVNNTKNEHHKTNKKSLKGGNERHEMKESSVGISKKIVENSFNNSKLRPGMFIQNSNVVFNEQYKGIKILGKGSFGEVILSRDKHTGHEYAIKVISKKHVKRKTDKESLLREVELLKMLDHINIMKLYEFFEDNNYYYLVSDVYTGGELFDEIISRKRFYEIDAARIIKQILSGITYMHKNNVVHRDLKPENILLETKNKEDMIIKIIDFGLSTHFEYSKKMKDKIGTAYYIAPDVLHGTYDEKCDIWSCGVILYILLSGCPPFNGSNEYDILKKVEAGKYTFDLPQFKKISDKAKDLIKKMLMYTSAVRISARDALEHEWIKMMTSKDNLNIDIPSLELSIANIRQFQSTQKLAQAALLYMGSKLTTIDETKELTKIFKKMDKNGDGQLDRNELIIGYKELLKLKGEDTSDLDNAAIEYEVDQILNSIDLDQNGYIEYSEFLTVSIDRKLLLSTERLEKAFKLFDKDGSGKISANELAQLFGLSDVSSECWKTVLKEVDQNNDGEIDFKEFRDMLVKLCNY

Cc1[nH]c(C)c(-c2ccc(-c3ccccc3Cl)nc2)c(=O)c1Cl
inactive: inhibition [2] -1% | inhibition [3] -5% | outcome [5] | outcome [6] | outcome [7] | outcome [8]
active: growth inhibition [1] 97% | growth inhibition [4] 98%

Cc1cc(Nc2cccc(C(F)(F)F)c2)nc(N)n1
active: growth inhibition [4] 98%
inactive: growth inhibition [1] 24% | inhibition [2] 5% | inhibition [3] 1% | outcome [5] | outcome [6] | outcome [7] | outcome [8]

COc1cccc(NC(=O)Nc2ccc(C)c(-c3ccc(C(=O)Nc4ccncc4)cc3)c2)c1
inactive: inhibition [2] 45% | inhibition [3] 1% | outcome [5] | outcome [6] | outcome [7] | outcome [8]
active: growth inhibition [1] 64% | growth inhibition [4] 99%

Cc1ccc(-c2nnc(Nc3ccc(CC(N)=O)cc3)c3ccccc23)cc1S(=O)(=O)NCC1CCCO1 (stereo unspecified)
active: growth inhibition [1] 64% | growth inhibition [4] 83%
inactive: inhibition [2] -6% | inhibition [3] 6% | outcome [5] | outcome [6] | outcome [7] | outcome [8]

Nc1ncc(-c2ccc3[nH]ccc3c2)c2ccc(-c3ccncc3)cc12
inactive: inhibition [2] 42% | inhibition [3] -6% | outcome [5] | outcome [6] | outcome [7] | outcome [8]
active: growth inhibition [1] 100% | growth inhibition [4] 100%

COc1ccc2nccc(N3CCN(CCNCc4ccc5c(n4)NC(=O)CO5)CC3)c2n1
inactive: growth inhibition [1] 12% | inhibition [2] 10% | inhibition [3] 1% | outcome [5] | outcome [6] | outcome [7] | outcome [8]
active: growth inhibition [4] 98%

O=C(NC1CCN(Cc2ccc3c(c2)OCCO3)CC1)c1ccc(-c2cccc(C(F)(F)F)c2)s1
inactive: growth inhibition [1] 35% | inhibition [3] 5% | outcome [5] | outcome [6] | outcome [7] | outcome [8]
active: inhibition [2] 99% | growth inhibition [4] 100%

O=C(/C=C/c1ccc(Cl)c(Cl)c1)N1CCC(CN2CCC(c3c[nH]c4cnccc34)CC2)CC1
active: growth inhibition [1] 100% | growth inhibition [4] 102%
inactive: inhibition [2] 39% | inhibition [3] 7% | outcome [5] | outcome [6] | outcome [7] | outcome [8]

CCN1CCC(N(Cc2ccc(-c3ccc(C(F)(F)F)cc3)cc2)C(=O)Cn2c(CCc3cccc(F)c3F)cc(=O)c3c2CCCC3)CC1
inactive: inhibition [3] 0% | outcome [5] | outcome [6] | outcome [7] | outcome [8]
active: growth inhibition [1] 96% | inhibition [2] 55% | growth inhibition [4] 100%

CCCCCOc1ccc(NC2=CC(=O)C(=O)c3ccccc32)cc1
active: growth inhibition [1] 96% | growth inhibition [4] 99%
inactive: inhibition [2] 10% | inhibition [3] -4% | outcome [5] | outcome [6] | outcome [7] | outcome [8]

COCCNCc1ccc(-c2ccc3c(Nc4ccc(F)cc4Cl)ccnc3c2)o1
active: growth inhibition [1] 100% | growth inhibition [4] 100%
inactive: inhibition [2] 22% | inhibition [3] 2% | outcome [5] | outcome [6] | outcome [7] | outcome [8]

O=C(Nc1cccc(N2CCC(NCCCc3ccncc3)CC2)c1)c1cccc(C(F)(F)F)c1
active: growth inhibition [1] 50% | growth inhibition [4] 96%
inactive: inhibition [2] 11% | inhibition [3] 4% | outcome [5] | outcome [6] | outcome [7] | outcome [8]

CCCN(Cc1nnc(-c2ccco2)o1)C(=O)C1CCCN(C(=O)c2ccc(Cl)cc2)C1 (stereo unspecified)
active: growth inhibition [1] 96% | growth inhibition [4] 96%
inactive: inhibition [2] -3% | inhibition [3] -1% | outcome [5] | outcome [6] | outcome [7] | outcome [8]

Cc1noc(-c2ccccc2)c1NC(=O)N1CCN(CCCCCCNC(=O)/C=C/c2ccc(Cl)c(Cl)c2)CC1
inactive: growth inhibition [1] 1% | inhibition [2] 6% | inhibition [3] 2% | outcome [5] | outcome [6] | outcome [7] | outcome [8]
active: growth inhibition [4] 95%

COc1cccc(Nc2c(C(N)=O)cnc3ccc(-c4ccccc4)cc23)c1
active: growth inhibition [1] 99% | growth inhibition [4] 98%
inactive: inhibition [2] 2% | inhibition [3] -2% | outcome [5] | outcome [6] | outcome [7] | outcome [8]

NC(=O)c1cccc(Nc2nccc(Nc3ccc(Oc4cccc5ccccc45)cc3)n2)c1
inactive: growth inhibition [1] 22% | inhibition [2] -10% | inhibition [3] 3% | outcome [5] | outcome [6] | outcome [7] | outcome [8]
active: growth inhibition [4] 94%

CCCN(CCC)CCCN(CCCN(CCC)CCC)c1cc(C)nc(Nc2ccc3cc(Br)ccc3c2)n1
inactive: inhibition [3] 1% | outcome [5] | outcome [6] | outcome [7] | outcome [8]
active: growth inhibition [1] 99% | inhibition [2] 99% | growth inhibition [4] 98%

O=C(Nc1ccccc1)N(Cc1ccc(-c2cccc(CNC3CCCC3)c2)cc1)C1CCN(Cc2ccccc2)CC1
active: growth inhibition [1] 67% | growth inhibition [4] 101%
inactive: inhibition [2] 43% | inhibition [3] 1% | outcome [5] | outcome [6] | outcome [7] | outcome [8]

Cc1cnc(NCCc2ccc(F)cc2)nc1NCCC(=O)Nc1ccccc1
inactive: growth inhibition [1] 17% | inhibition [2] 3% | inhibition [3] 6% | outcome [5] | outcome [6] | outcome [7] | outcome [8]
active: growth inhibition [4] 89%

CCC(=O)Nc1ccc(C(O)CN2CCC3(C=Cc4ccccc4O3)CC2)cc1 (stereo unspecified)
inactive: growth inhibition [1] 47% | inhibition [2] 48% | inhibition [3] -1% | outcome [5] | outcome [6] | outcome [7] | outcome [8]
active: growth inhibition [4] 93%

O=C(Nc1ccc(Cl)c(Cl)c1)N1CCc2ccc(OCCCN3CCCCC3)cc2CC1
active: growth inhibition [4] 92%
inactive: growth inhibition [1] -2% | inhibition [2] 27% | inhibition [3] -2% | outcome [5] | outcome [6] | outcome [7] | outcome [8]

Cc1nnsc1C(=O)Nc1ccc(-c2cccc(-c3nc4ccc(C(F)(F)F)cc4[nH]3)c2)cc1
inactive: growth inhibition [1] 36% | inhibition [3] 2% | outcome [5] | outcome [6] | outcome [7] | outcome [8]
active: inhibition [2] 69% | growth inhibition [4] 97%

O=C(Nc1ccc(-c2csc(-c3nc4ccccc4[nH]3)c2)cc1)Nc1ccsc1
active: inhibition [2] 50% | growth inhibition [4] 101%
inactive: growth inhibition [1] 17% | inhibition [3] -1% | outcome [5] | outcome [6] | outcome [7] | outcome [8]

COc1ccccc1CCCN1C(=O)C(c2ccccc2)(c2ccccc2)N=C1N
active: growth inhibition [1] 99% | growth inhibition [4] 99%
inactive: inhibition [2] 49% | inhibition [3] -3% | outcome [5] | outcome [6] | outcome [7] | outcome [8]

O=C(Nc1cccc(-c2ccc(-c3nc4ccccc4[nH]3)s2)c1)c1ccncc1
inactive: growth inhibition [1] 29% | inhibition [3] -9% | outcome [5] | outcome [6] | outcome [7] | outcome [8]
active: inhibition [2] 67% | growth inhibition [4] 92%

CC(=O)Nc1ncc(C(=O)Nc2cccc(-c3cccc(-c4nc5ccc(C(F)(F)F)cc5[nH]4)c3)c2)s1
active: growth inhibition [1] 99% | inhibition [2] 76% | growth inhibition [4] 101%
inactive: inhibition [3] 3% | outcome [5] | outcome [6] | outcome [7] | outcome [8]

Nc1ncc(-c2ccc(NC(=O)Nc3cc(C(F)(F)F)ccc3F)cc2)c(N)n1
inactive: growth inhibition [1] 21% | inhibition [3] -5% | outcome [5] | outcome [6] | outcome [7] | outcome [8]
active: inhibition [2] 96% | growth inhibition [4] 99%

Cc1cc(N2CCCC2)nc(Nc2ccc(NC(=O)c3ccccc3C)cc2)n1
active: growth inhibition [4] 100%
inactive: growth inhibition [1] 40% | inhibition [2] 22% | inhibition [3] 2% | outcome [5] | outcome [6] | outcome [7] | outcome [8]

Cc1ccc(-c2noc(COc3ccccc3C(=O)NC3CCCC3)n2)cc1
inactive: inhibition [2] 9% | inhibition [3] -4% | outcome [5] | outcome [6] | outcome [7] | outcome [8]
active: growth inhibition [1] 92% | growth inhibition [4] 89%

CCCNC(=O)Nc1ccc(N(C)c2ccnc(NC3CC3)n2)cc1
inactive: inhibition [2] 28% | inhibition [3] -2% | outcome [5] | outcome [6] | outcome [7] | outcome [8]
active: growth inhibition [1] 88% | growth inhibition [4] 100%

c1cc2c3c(cccc3c1)NC(CCCCCCCCC1=Nc3cccc4cccc(c34)N1)=N2
inactive: growth inhibition [1] 6% | inhibition [2] 14% | inhibition [3] 0% | outcome [5] | outcome [6] | outcome [7] | outcome [8]
active: growth inhibition [4] 93%

O=C(Nc1cccc(CN2CCCN(Cc3ccc4c(c3)OCO4)CC2)c1)c1ccc(-c2ccccc2)cc1
active: growth inhibition [4] 90%
inactive: growth inhibition [1] 19% | inhibition [2] 48% | inhibition [3] -10% | outcome [5] | outcome [6] | outcome [7] | outcome [8]

Cc1ccc(CCOCCCCCNCC(O)c2cc(Cl)c(N)c(Cl)c2)cc1 (stereo unspecified)
inactive: inhibition [2] 10% | inhibition [3] -1% | outcome [5] | outcome [6] | outcome [7] | outcome [8]
active: growth inhibition [1] 98% | growth inhibition [4] 99%

COc1cccc(C(O)CNc2ccnc(Nc3ccc(Cl)cc3)n2)c1 (stereo unspecified)
active: growth inhibition [4] 99%
inactive: growth inhibition [1] 46% | inhibition [2] 31% | inhibition [3] -7% | outcome [5] | outcome [6] | outcome [7] | outcome [8]

O=C(/C=C/c1ccc2ccccc2c1)NCCCCCN1CCC(c2c[nH]c3ccccc23)CC1
active: growth inhibition [4] 90%
inactive: growth inhibition [1] 4% | inhibition [2] 18% | inhibition [3] 6% | outcome [5] | outcome [6] | outcome [7] | outcome [8]

Clc1ccc(-c2[nH]c3ccccc3c2CN2CCC(N3CCCCC3)CC2)cc1
inactive: growth inhibition [1] 15% | inhibition [2] 5% | inhibition [3] 5% | outcome [5] | outcome [6] | outcome [7] | outcome [8]
active: growth inhibition [4] 93%

CSC1=NC(=Nc2ccccc2C)C2(CCC(C(C)(C)C)CC2)N1c1ccccc1Cl (stereo unspecified)
active: growth inhibition [1] 89% | growth inhibition [4] 96%
inactive: inhibition [2] 3% | inhibition [3] 4% | outcome [5] | outcome [6] | outcome [7] | outcome [8]
